The record followed here is PubChem BioAssay (EPA / NIEHS).

The nature of assay [1]: ATG_CRE_CIS: Attagene CIS-FACTORIAL HepG2 Assay for human cAMP Responsive Element (CRE) binding protein 3 (AID 2282926). Conditions: HepG2 CRE cis-reporter, Attagene multiplexed mRNA; actives raise or lower the signal. Summed up:
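Induced reporter mRNA from a CRE cis element, measured in HepG2 among many multiplexed units at 24 h. Detection used RT-PCR plus capillary electrophoresis of fluorescent fragments; DMSO served as negative control.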

For assay [2], the target named is CCAAT/enhancer-binding protein beta (Homo sapiens) (UniProt P17676). In words: ATG_C_EBP_CIS: Attagene CIS-FACTORIAL HepG2 Assay for human CCAAT/Enhancer Binding Protein (C/EBP) beta (AID 2282927). As to conditions: HepG2 Attagene cis-factorial transcription factor reporter; actives raise or lower the signal. In short, it runs like this: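 HepG2 transiently transfected with multiplexed reporter units under cis-regulatory promoters reporting endogenous C/EBPb activity. After 24 h exposure, reporter mRNA assayed by RT-PCR, fluorescent labelling, HpaI digestion and capillary electrophoresis; bidirectional fitting versus DMSO.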

Assay [3] is described as follows: ATG_CMV_CIS: Attagene CIS-FACTORIAL HepG2 Assay for human CMV (Internal Marker) (AID 2282928).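 Further: endpoint acts as a background internal control marker rather than a target.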 Conditions: HepG2 CMV promoter reporter, transcription factor profiling; actives raise or lower the signal. Summed up:
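24 h chemical treatment, HepG2 with transient multi-reporter transfection; RNA → oligo(dT) RT → PCR → 6-FAM extension → HpaI digest → CE fluorescence. Bidirectional fit, DMSO negative control.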

Assay [4] is described as follows: ATG_DR4_LXR_CIS: Attagene CIS-FACTORIAL HepG2 Assay for human Liver X Receptor (LXR), DR4 submotif (AID 2282929). Conditions: HepG2 Attagene DR4 cis-reporter, mRNA transcription; actives raise or lower the signal. Summed up: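 Endogenous factor activity at a DR4 cis-element is read as reporter mRNA in transiently transfected HepG2 cells. Exposure lasts 24 h; transcripts are amplified, fluorescently labelled and sized by capillary electrophoresis, with DMSO as baseline.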

The target in assay [5] is Aryl hydrocarbon receptor (Homo sapiens) (UniProt P35869). Kind of assay: ATG_Ahr_CIS: Attagene CIS-FACTORIAL HepG2 Assay for human Aryl Hydrocarbon Receptor (Ahr) (AID 2282930). As to conditions: HepG2 AhR cis-factorial reporter transcription; actives raise or lower the signal. In short, it runs like this:
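HepG2 cells transiently transfected with cis-element-driven multiplexed reporter units; endogenous AhR activity read as reporter mRNA 24 h after dosing, via RT-PCR, 6-FAM labelling, HpaI digestion and capillary electrophoresis. Bidirectional fit relative to DMSO.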

The nature of assay [6]: ATG_AP_1_CIS: Attagene CIS-FACTORIAL HepG2 Assay for human Activator Protein 1 (AP-1) (AID 2282931). As to conditions: HepG2 Attagene cis-factorial AP-1 reporter mRNA; actives raise or lower the signal. In short, it runs like this:
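Fluorescence of labelled PCR fragments separated by capillary electrophoresis gives reporter mRNA levels. HepG2 with transfected cis-regulated reporter units, 24 h exposure; DMSO serves as baseline for bidirectional curve fits.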

Assay [7] can be described thus: ATG_AP_2_CIS: Attagene CIS-FACTORIAL HepG2 Assay for human Activator Protein 2 (AP-2) (AID 2282932). As to conditions: HepG2 AP-2 cis-reporter, Attagene transcription factor profiling; actives raise or lower the signal. Summed up: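 Read-out: fluorescent reporter mRNA via RT-PCR and capillary electrophoresis, 24 h post-dose in transiently transfected HepG2. Endogenous factors drive cis-promoter reporters; gain or loss of signal fitted bidirectionally against DMSO.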

Assay [8] can be described thus: ATG_BRE_CIS: Attagene CIS-FACTORIAL HepG2 Assay for human Bone Morphogenetic Protein (BMP) Response Element (BRE) (AID 2282933). Conditions: HepG2 BMP response element reporter, Attagene transcription factor profiling; actives raise or lower the signal. In short, it runs like this: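 Gain- or loss-of-signal was derived by bidirectional fitting against DMSO controls. The signal came from reporter mRNA, measured by RT-PCR and capillary electrophoresis, in HepG2 cells transiently carrying multiple reporter units and dosed for 24 h.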

In assay [9] the target is Transcription factor E2F1 (Homo sapiens) (UniProt Q01094). In words: ATG_E2F_CIS: Attagene CIS-FACTORIAL HepG2 Assay for human E2F Transcription Factor 1 (AID 2282935). Conditions: HepG2 Attagene cis-reporter, E2F reporter RNA transcripts; actives raise or lower the signal. In short, it runs like this:
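Transient MRTU transfection of HepG2; 24 h compound exposure; RNA → oligo(dT) RT → PCR → FAM label → HpaI cut → CE fluorescence. Gain/loss of signal fit against DMSO.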

The nature of assay [10]: ATG_E_Box_CIS: Attagene CIS-FACTORIAL HepG2 Assay for human Enhancer Box (E-box) (AID 2282936). Conditions: HepG2 E-box cis-reporter transcription, actives raise or lower the signal. Summed up:
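Transiently transfected HepG2, endogenous TF-driven reporters, 24 h dosing. Readout: RT-PCR plus capillary electrophoresis of fluorescent reporter fragments. Gain or loss of signal fitted bidirectionally against DMSO baseline.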

Assay [11] can be described thus: ATG_M_61_CIS: Attagene CIS-FACTORIAL HepG2 Assay for M61 Transcription Factor (Internal Marker) (AID 2282937). As to conditions: HepG2 Attagene CIS-FACTORIAL M61 internal marker reporter; actives raise or lower the signal. In short, it runs like this:
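This endpoint serves as an internal background control within a multiplexed HepG2 cis-reporter panel. Cells are exposed for 24 h; reporter mRNA is amplified, fluorescently labelled and sized by capillary electrophoresis, with DMSO as negative control.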

Assay [12] in a line: ATG_EGR_CIS: Attagene CIS-FACTORIAL HepG2 Assay for human Early Growth Response 1 (EGR1) (AID 2282938). Conditions: HepG2 Attagene CIS-FACTORIAL EGR reporter mRNA; actives raise or lower the signal. In short, it runs like this:
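HepG2, transient MRTU transfection (cis promoters), 24 h compound. RNA → RT (oligo-dT) → PCR → 6-FAM labelling → HpaI cut → CE fluorescence. Bidirectional fit, DMSO baseline.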

A short description of assay [13]: ATG_M_19_CIS: Attagene CIS-FACTORIAL HepG2 Assay for M19 Transcription Factor (Internal Marker) (AID 2282939). As to conditions: HepG2 Attagene CIS-FACTORIAL M19 internal marker reporter; actives raise or lower the signal. Summed up: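 Following a 24 h exposure, RNA from transfected HepG2 cells was reverse-transcribed, PCR-amplified with reporter-specific primers, end-labelled with 6-FAM and HpaI-digested before capillary separation. Values represent gain or loss versus DMSO.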

Assay [14] can be described thus: ATG_ERE_CIS: Attagene CIS-FACTORIAL HepG2 Assay for Estrogen Response Element (ERE) (AID 2282940). As to conditions: HepG2 ERE cis-reporter, Attagene RNA transcript; actives raise or lower the signal. Summed up: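 HepG2, transient cis-reporter units, 24 h exposure. RNA isolated, oligo(dT) RT, reporter-specific PCR, FAM extension, HpaI cut, CE detection. Gain/loss-of-signal vs DMSO.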

Assay [15] is described as follows: ATG_Ets_CIS: Attagene CIS-FACTORIAL HepG2 Assay for human Erythroblast Transformation Specific (ETS) (AID 2282941). As to conditions: HepG2 ETS cis-reporter transcription, actives raise or lower the signal. Summed up: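 Cis-regulated reporter mRNA induction in HepG2 (transient transfection), 24 h exposure, RT-PCR plus capillary electrophoresis detection; DMSO serves as negative control and baseline.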

Assay [16] addresses Hepatocyte nuclear factor 3-beta (Homo sapiens) (UniProt Q9Y261). In words: ATG_FoxA2_CIS: Attagene CIS-FACTORIAL HepG2 Assay for human Forkhead box A2 (FOXA2) (AID 2282942). As to conditions: HepG2 cis-reporter transcription factor activity, 24 h; actives raise or lower the signal. In short, it runs like this:
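Cells: HepG2, transient multiplex reporter transfection. Exposure 24 h. Detection: reporter-specific RT-PCR, fluorescent labelling, restriction digest, capillary electrophoresis. Analysis: bidirectional curve fit, DMSO as negative control.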

A short description of assay [17]: ATG_FoxO_CIS: Attagene CIS-FACTORIAL HepG2 Assay for human Forkhead box O (FoxO) (AID 2282943). As to conditions: HepG2 Attagene cis-reporter, FoxO element, mRNA; actives raise or lower the signal. Summed up:
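HepG2 cells transiently transfected with cis-element-driven reporter units report endogenous FoxO activity. After 24 h chemical exposure, reporter mRNA quantified by RT-PCR, fluorescent labeling, HpaI digestion and capillary electrophoresis; bidirectional fit versus DMSO.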

A short description of assay [18]: ATG_GLI_CIS: Attagene CIS-FACTORIAL HepG2 Assay for human Zinc Finger Protein GLI1 (AID 2282945). Conditions: HepG2, Attagene cis-factorial reporter mRNA, GLI element; actives raise or lower the signal. Summed up:
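Transiently transfected HepG2 cells report endogenous transcription factor activity via cis-element-driven reporter units. After 24 h compound exposure, reporter mRNA was measured by RT-PCR with capillary electrophoresis; bidirectional fitting against DMSO baseline.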

For assay [19], the target named is Retinoic acid receptor alpha (Homo sapiens) (UniProt P10276). Kind of assay: ATG_DR5_RAR_CIS: Attagene CIS-FACTORIAL HepG2 Assay for human Retinoic Acid Receptor Alpha (RARE), DR5 submotif (AID 2282934).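 On AC50: reporter responds to endogenous RAR alpha beta and gamma in HepG2 not RARA alone.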 Conditions: HepG2 Attagene cis-factorial RARE DR5 reporter, mRNA; actives raise or lower the signal. Summed up:
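HepG2 cells transiently transfected with multiplexed reporter units; DR5 cis-element drives reporter through endogenous transcription factors. After 24 h dosing, reporter mRNA quantified by RT-PCR, fluorescent labeling, HpaI digestion and capillary electrophoresis; bidirectional fitting versus DMSO.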

Assay [20] is described as follows: ATG_GATA_CIS: Attagene CIS-FACTORIAL HepG2 Assay for human GATA Binding Protein (AID 2282944). Conditions: HepG2 GATA cis-element reporter, Attagene multiplex mRNA; actives raise or lower the signal. Summed up: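 DMSO serves as negative control and baseline for bidirectional fitting of reporter mRNA changes. HepG2 cells bearing transiently transfected cis-promoter reporters were exposed 24 h; transcripts detected via RT-PCR and capillary electrophoresis.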

Molecules are shown by their SMILES. Active and inactive are the calls of the source. How the source made its calls: active means hit-call score of the fitted dose curve at least 0.9, where 1 is the maximum; inactive means score below 0.9.

As a reminder, the AC50 is the midpoint of the concentration-response curve, whichever way the signal moves.

Chain of Hepatocyte nuclear factor 3-beta (Homo sapiens) (Q9Y261 whole entry, looked up): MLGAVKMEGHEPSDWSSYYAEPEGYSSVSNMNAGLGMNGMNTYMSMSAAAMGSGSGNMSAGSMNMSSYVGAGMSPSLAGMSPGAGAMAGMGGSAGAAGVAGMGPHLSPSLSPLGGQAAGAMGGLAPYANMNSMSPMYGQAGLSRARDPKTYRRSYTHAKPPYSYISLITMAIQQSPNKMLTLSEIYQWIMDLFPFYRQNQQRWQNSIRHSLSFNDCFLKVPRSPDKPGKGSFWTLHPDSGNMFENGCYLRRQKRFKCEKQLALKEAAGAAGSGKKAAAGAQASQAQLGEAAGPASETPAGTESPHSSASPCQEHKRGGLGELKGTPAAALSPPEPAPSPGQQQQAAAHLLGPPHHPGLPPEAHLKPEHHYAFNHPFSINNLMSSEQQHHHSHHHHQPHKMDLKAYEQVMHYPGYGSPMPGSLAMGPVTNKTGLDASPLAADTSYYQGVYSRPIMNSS
Chain of CCAAT/enhancer-binding protein beta (Homo sapiens) (P17676 whole entry, looked up): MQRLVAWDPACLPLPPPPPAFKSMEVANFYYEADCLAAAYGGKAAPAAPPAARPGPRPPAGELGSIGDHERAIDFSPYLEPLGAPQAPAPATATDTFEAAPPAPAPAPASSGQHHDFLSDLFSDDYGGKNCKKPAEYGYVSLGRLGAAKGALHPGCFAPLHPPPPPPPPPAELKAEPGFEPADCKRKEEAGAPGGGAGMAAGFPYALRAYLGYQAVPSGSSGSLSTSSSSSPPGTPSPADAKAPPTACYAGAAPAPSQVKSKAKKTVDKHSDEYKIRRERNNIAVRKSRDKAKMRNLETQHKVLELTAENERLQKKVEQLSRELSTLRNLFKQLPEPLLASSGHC
Chain of Aryl hydrocarbon receptor (Homo sapiens) (P35869 whole entry, looked up): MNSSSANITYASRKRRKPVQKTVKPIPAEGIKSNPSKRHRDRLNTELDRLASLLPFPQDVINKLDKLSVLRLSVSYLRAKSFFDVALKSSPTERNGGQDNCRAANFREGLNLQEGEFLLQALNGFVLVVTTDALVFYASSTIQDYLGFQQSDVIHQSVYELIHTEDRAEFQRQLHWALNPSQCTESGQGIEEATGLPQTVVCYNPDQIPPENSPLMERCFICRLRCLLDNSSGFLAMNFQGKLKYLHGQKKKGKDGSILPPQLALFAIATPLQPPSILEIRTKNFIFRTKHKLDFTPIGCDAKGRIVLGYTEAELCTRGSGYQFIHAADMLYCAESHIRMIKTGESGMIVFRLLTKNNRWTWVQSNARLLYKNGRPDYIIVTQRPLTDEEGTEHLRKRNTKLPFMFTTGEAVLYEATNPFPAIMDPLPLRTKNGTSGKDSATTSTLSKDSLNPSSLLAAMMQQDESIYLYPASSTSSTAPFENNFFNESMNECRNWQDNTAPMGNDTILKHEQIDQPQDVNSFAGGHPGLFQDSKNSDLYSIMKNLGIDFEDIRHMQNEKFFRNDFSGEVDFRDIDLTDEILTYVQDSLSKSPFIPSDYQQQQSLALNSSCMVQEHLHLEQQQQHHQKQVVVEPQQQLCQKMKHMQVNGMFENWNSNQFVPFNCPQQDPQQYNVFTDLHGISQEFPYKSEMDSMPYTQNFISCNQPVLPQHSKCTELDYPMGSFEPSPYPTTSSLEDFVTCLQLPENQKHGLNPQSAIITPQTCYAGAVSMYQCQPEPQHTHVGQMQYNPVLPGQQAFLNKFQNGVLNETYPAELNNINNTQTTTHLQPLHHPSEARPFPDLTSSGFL
Chain of Retinoic acid receptor alpha (Homo sapiens) (P10276 whole entry, looked up): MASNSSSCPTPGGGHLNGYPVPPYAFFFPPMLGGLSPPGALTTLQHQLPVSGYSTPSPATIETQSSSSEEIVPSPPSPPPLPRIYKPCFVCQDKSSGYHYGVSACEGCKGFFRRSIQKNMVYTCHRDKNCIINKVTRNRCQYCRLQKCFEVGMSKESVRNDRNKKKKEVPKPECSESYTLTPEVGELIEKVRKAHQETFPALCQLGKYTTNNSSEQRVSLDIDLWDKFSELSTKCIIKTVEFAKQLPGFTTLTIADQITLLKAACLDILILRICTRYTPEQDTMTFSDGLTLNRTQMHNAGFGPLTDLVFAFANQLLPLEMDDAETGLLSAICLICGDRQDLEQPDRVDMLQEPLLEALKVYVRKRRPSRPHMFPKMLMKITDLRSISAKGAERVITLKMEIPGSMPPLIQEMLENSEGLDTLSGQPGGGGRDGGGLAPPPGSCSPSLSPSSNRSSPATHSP
Chain of Transcription factor E2F1 (Homo sapiens) (Q01094 whole entry, looked up): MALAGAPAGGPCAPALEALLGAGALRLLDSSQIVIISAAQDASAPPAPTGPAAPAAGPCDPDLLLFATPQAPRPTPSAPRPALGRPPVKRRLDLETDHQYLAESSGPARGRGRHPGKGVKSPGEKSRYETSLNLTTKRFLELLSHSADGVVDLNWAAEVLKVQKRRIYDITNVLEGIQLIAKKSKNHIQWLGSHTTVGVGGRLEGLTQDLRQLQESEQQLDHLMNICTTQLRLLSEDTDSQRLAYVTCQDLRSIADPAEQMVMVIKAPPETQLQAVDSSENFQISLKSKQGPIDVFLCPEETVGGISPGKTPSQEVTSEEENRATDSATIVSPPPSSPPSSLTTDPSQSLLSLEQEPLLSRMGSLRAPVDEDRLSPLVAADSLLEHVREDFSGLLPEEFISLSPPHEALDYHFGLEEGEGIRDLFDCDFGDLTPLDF

`CCn1nc(C)c2c1C(=O)NCC(c1ccc(O)cc1)=N2`: the result in [1], in assay [2], in assay [3], in assay [4], in assay [5] and in assay [6] was inactive. For the same molecule, the call in assay [7], in [8], in assay [9], in [10], in assay [11] and in assay [12] was inactive. Moreover, the outcome in [13], in assay [14], in assay [15], in assay [16], in assay [17] and in assay [18] was inactive.

`OC[C@H]1O[C@@H]2O[C@H]3[C@H](O)[C@@H](O)[C@@H](O[C@H]4[C@H](O)[C@@H](O)[C@@H](O[C@H]5[C@H](O)[C@@H](O)[C@@H](O[C@H]6[C@H](O)[C@@H](O)[C@@H](O[C@H]7[C@H](O)[C@@H](O)[C@@H](O[C@H]1[C@H](O)[C@H]2O)O[C@@H]7CO)O[C@@H]6CO)O[C@@H]5CO)O[C@@H]4CO)O[C@@H]3CO`: the molecule was classed as inactive in [1], in assay [2], in [3], in assay [4], in [6] and in assay [7]. Moreover, the molecule was classed as inactive in assay [19], in [10], in assay [11], in [12], in assay [13] and in [14]. The call in [15], in assay [16], in assay [17], in [20] and in assay [18] was inactive. Further, in assay [5], the AC50 was 33.5 µM (active).

Take `COc1cc(C(C)C)c2c(c1)S(=O)(=O)N(COc1cc(=O)n3cccc(OCCN4CCCCC4)c3n1)C2=O`: the AC50 in assay [1] is 3.96 µM (active); in assay [2], 3.74 µM (active); in [3], 2.2 µM (active); in assay [4], 0.643 µM (active); in [6], 2.24 µM (active); in assay [19], 0.812 µM (active). Moreover, the half-maximal activity concentration (AC50) in assay [11] is 12.3 µM (active); in assay [12], 2.75 µM (active); in [15], 2.02 µM (active); in assay [20], 14.1 µM (active). For the same molecule, the call in assay [5], in [7], in assay [10], in assay [13], in assay [14] and in [16] was inactive. In addition, the result in assay [17] and in assay [18] was inactive.

As to `O=S1(=O)CCCO1`, the call in assay [1], in assay [2], in assay [3], in assay [4], in [5] and in [6] was inactive. For the same molecule, the call in assay [7], in assay [8], in [10], in assay [11], in assay [12] and in [13] was inactive. In addition, the outcome in assay [14], in assay [15], in assay [16], in [17] and in assay [18] was inactive.
